Screening data deposited in PubChem by National Center for Advancing Translational Sciences (NCATS).
HT1080 IDH1KD tx = HT-1080 IDH1 knockdown cell toxicity (counter line); Potency, µM (titrated, usually from 46.1 µM), without a hit: top-dose activity, negative = toxicity, hits mostly cytotoxic; actives 2% (n = 360,000); HT-1080 IDH1 knockdown viability, ATP luminescence, 48 h;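 further: 0% = DMSO wells and -100% = cell-free medium wells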
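Assay cells: HT-1080 with IDH1 knockdown, 750 per well, RPMI/5% FBS. Exposure: 48 h at 37 °C following 2 h pre-incubation. Read: CellTiter-Glo luminescence; fitted concentration-response, curve class assigned.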
HT1080-NT tox = kills 2HG-producing HT-1080-NT fibrosarcoma cells; Potency, µM (top dose mostly 46.1 µM), without a hit: at the top dose activity, negative = less viability, hits mostly cytotoxic; HT-1080-NT fibrosarcoma viability, CellTiter-Glo ATP luminescence, 48 h; AID 686970; actives 1.6% (n = 360,000);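 further: NT is the 2HG producing partner of a matched IDH1 knockdown line; 0% = DMSO-treated cells and -100% = media-only wells without cells; nearly all actives have a fitted effect of over 55% in size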
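HT-1080-NT; 750 cells/well; 5% FBS RPMI; 48 h compound, 37 degrees C; CellTiter-Glo luminescence; curve fitting and curve-class assignment.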
KB-V1 MDR tox = KB-V1 MDR subline cytotoxicity. actives 3.4% (n = 400,000). KB-V1 MDR cells viability, CellTiter-Glo, 72 h. Potency, µM (series often up to 46.1 µM), actives largely listed as cytotoxic; further: on the % scale 0 is the no-effect control and ±100 the full control effect; nearly all actives have a fitted effect of over 60% in size
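Potencies derive from concentration-effect curves fitted to normalized luminescence (CellTiter-Glo) of KB-V1 cells treated for 72 h at 37 degrees C in phenol-red-free DMEM containing 10% FBS.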
HepG2 viability = HepG2 cytotoxicity, counter-screen for TGF-b inhibitors. HepG2 CAGA-GFP viability, ATP luminescence, 18 h. Potency, µM (top dose mostly 46.1 µM), for inactives: at the highest dose activity change, negative = cytotoxicity, hits mostly cytotoxic. actives 0.76% (n = 410,000)
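CellTiter-Glo luminescence gave cytotoxicity after 18 hours at 37 degrees C. The cells were HepG2 CAGA-GFP in 1% FBS DMEM, stimulated with 500 pg/mL TGF-beta after compound addition. %Activity was normalised to no-cell wells (complete cell-killing) and DMSO (no toxicity), and curves were fitted and classified.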
KB-3-1 cytotox = KB-3-1 parental cell cytotoxicity | KB-3-1 viability, CellTiter-Glo ATP luminescence, 72 h | Potency, µM (series often up to 46.1 µM), hits mostly cytotoxic | actives 1.4% (n = 400,000) | AID 1347075; further: on the % scale 0 is the no-effect control and ±100 the full control effect; nearly all actives have a fitted effect of over 60% in size
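Cytotoxicity in the drug-sensitive parental line KB-3-1 was scored as loss of CellTiter-Glo luminescence following 72 h incubation with compound. Values come from curve fitting of normalized concentration-response data.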
TGFb inhibitor = blocks TGF-b signaling. HepG2 CAGA-GFP TGF-b/SMAD3 reporter, GFP fluorescence, 18 h; TGF-beta stimulated, 500 pg/mL final. Potency, µM (highest dose often 46.1 µM), without a hit: at the highest dose activity, negative = inhibition, most hits filed as inhibitors. actives 1.2% (n = 410,000); further: on the % scale 0 is the no-effect control and ±100 the full control effect; nearly all actives have a fitted effect of over 65% in size
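TGF-beta reporter screen: HEPG2 CAGA-GFP, 1% FBS, 500 pg/mL TGF-beta final, 18 h; per-cell GFP summed per well; curves fitted and categorized by class.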
Numbers without * were called inactive; i = inactive; ? = inconclusive; · = no result shown. This is a sample that favours compounds with a hit; in the whole collection about 6.6% have one here. The call rests on the fitted dose curve; in most records, active means well fitted curve in the direction sought with a large enough effect; inconclusive means small, poorly fitted or top-dose-only effect, or another doubt; inactive means no such curve, though single readings can be large; an effect the other way counts as inactive or inconclusive. Potency means the concentration at half of the fitted maximal effect.

SMILES | HT1080 IDH1KD tx | HT1080-NT tox | KB-V1 MDR tox | HepG2 viability | KB-3-1 cytotox | TGFb inhibitor
O=C(NC1CCCc2ccccc21)c1n[nH]c(=O)c2ccccc12 (stereo not drawn) | 9.2µM* | ? | ? | -24% | i | -25%
CC(=O)c1ccc(OCCCC(=O)Nc2ccc(C)c(S(=O)(=O)N(C)C)c2)cc1 | -9% | 1% | 23µM* | 5% | 21µM* | 0%
CC1Sc2ccc(S(=O)(=O)N3CCN(c4ccccc4)CC3)cc2NC1=O (stereo not drawn) | -2% | -13% | ? | -19% | i | ?
COc1ccc(NC(=O)c2sccc2SCc2cccc(C(F)(F)F)c2)cc1 | 8.9µM* | ? | 16µM* | -29% | i | ?
Cc1ccccc1OCc1occc1C(=O)Nc1cccc(-n2cnnn2)c1 | ? | -29% | ? | -32% | 16µM* | 14µM*
CN1CCN(c2ncnc3c2ncn3[C@H]2CN(Cc3ccc(C(=O)O)cc3)C[C@@H](CO)O2)CC1 | 2% | 26% | i | 1% | i | -3%
CC(=O)N1CCc2cc(S(=O)(=O)NCCC3=CCCCC3)ccc21 | 21µM* | -9% | ? | -4% | i | -18%
CC1CCC(NC(=O)CN2CCN(S(=O)(=O)c3ccc(Br)s3)CC2)CC1 (stereo not drawn) | -10% | -6% | ? | -23% | i | -13%
COc1ccccc1CNc1nc2ccccc2c2nc(-c3cccnc3)nn12 | · | · | i | 1% | i | 27%
Oc1ccc(/C=N/NC(=S)NCc2ccco2)cc1 | 14% | 10% | i | 1% | i | 3%
Cc1ccc(Nc2c3c(nc4nncn24)CCC3)c(C)c1 | · | · | · | -4% | · | ?
CN1c2ccccc2C(=O)N2CCc3c([nH]c4ccccc34)C21 (stereo not drawn) | · | · | · | -62% | · | ?
Cc1cc(C(=O)N/N=C/c2c3ccccc3cc3ccccc23)n[nH]1 | 16µM* | ? | 18µM* | -46% | ? | ?
CCC(C)Sc1cc(-c2nc3cc(C)ccn3c2NC2CCCCC2)ccc1OC (stereo not drawn) | ? | 21µM* | 21µM* | -59% | ? | ?
CC(C)Oc1ccc(CNC(=O)CN2C(=O)c3cccnc3Oc3ccc(Cl)cc32)cc1 | · | · | i | -8% | ? | -24%
CC1=CC2=NC(=O)C(c3ccccc3)C(=O)N2C=C1 (stereo not drawn) | 1% | 0% | i | 6% | i | 6%
COc1cnc(-c2ccccn2)nc1Oc1c(C)cccc1C | ? | -7% | ? | -22% | i | -19%
CC(Sc1nnc2ccc3ccccc3n12)C(=O)Nc1ccc(Cl)cc1 (stereo not drawn) | · | · | · | 1% | · | 0%
O=[N+]([O-])c1cccc(-c2csc(N/N=C/c3cccc(O)c3)n2)c1 | 18µM* | ? | ? | -1% | ? | 1%
O=C(Nc1ccccc1N1CCCCC1)c1ccc(Cl)c([N+](=O)[O-])c1 | ? | ? | i | 0% | i | 0%
O=C(Nc1nccs1)c1ccc(S(=O)(=O)NCc2cccs2)cc1 | -13% | ? | 18µM* | 10µM* | i | ?
CN(C(=O)c1cccc(NC(=O)Cc2ccc(NC(=O)C3CCCN(C(=O)C4CCC4)C3)cc2)c1)C1CCCCC1 (stereo not drawn) | -1% | 6% | i | -1% | i | -27%
Cc1ccc(C(=O)c2cc([N+](=O)[O-])ccc2N2CCCCC2)c(C)c1 | ? | ? | 1.6µM* | -11% | 0.82µM* | ?
O=C(N/N=C/c1cccc([N+](=O)[O-])c1)c1cnccn1 | 18% | 19% | i | 7% | i | -5%
CCN(CC)C(=O)C1=CC(c2ccc3c(c2)OCO3)=NS(=O)(=O)N1C | · | · | i | -2% | i | -4%
SMILES | HT1080 IDH1KD tx | HT1080-NT tox | KB-V1 MDR tox | HepG2 viability | KB-3-1 cytotox | TGFb inhibitor
COc1ccccc1-n1c(=O)oc2ccc(Cl)cc2c1=O | 2.9µM* | 2.9µM* | ? | -16% | ? | ?
CCOC(=O)C1=C(CNCc2ccc(C)cc2)NC(=O)NC1c1ccc(OC)cc1 (stereo not drawn) | 9.2µM* | ? | ? | -6% | ? | -8%
COc1ccc(-c2cn3c(n2)sc2cc(C(=O)NCCCN4CCCCCC4)ccc23)cc1 | · | · | · | -67% | · | ?
O=c1cc(O)c2sc(Nc3ccc(Cl)c(F)c3)nc2[nH]1 | -13% | -1% | i | 32% | 13µM* | -30%
Oc1cccc2ccc(/C=C/c3cccs3)nc12 | 11µM* | ? | i | -22% | ? | ?
COc1ccc(N2C(c3cc(OC)cc(OC)c3)=Cc3ccccc3C2CC(C)=O)cc1 (stereo not drawn) | -28% | -24% | i | · | 23µM* | ·
COc1ccc([C@H]2C[C@H](O)[C@@H](n3cc(-c4ccc(F)cc4)nn3)CN2C(=O)C2CCCCC2)cc1 | -1% | -2% | i | -1% | i | 4%
Nc1ccn([C@@H]2O[C@H](CNCC3=CCOc4ccc(O)cc43)[C@@H](O)[C@H]2O)c(=O)n1 | 7% | 9% | i | 1% | i | 3%
CC(=O)NC12CC3CC(C1)CC(C(=O)Nc1cccc(S(=O)(=O)N4CCCCCC4)c1)(C3)C2 | 8% | 4% | 15µM* | 1% | i | -8%
Cc1ccc(-n2c(=O)c3oc4ccccc4c3n(CC(=O)Nc3ccc(F)c(Cl)c3)c2=O)cc1C | · | · | · | -30% | · | ?
Cc1ccccc1Cn1c(=N)n(CC(=O)c2ccco2)c2ccccc21 | ? | ? | i | -24% | ? | 10µM*
COc1cccc(CNc2ccc([N+](=O)[O-])cc2C)c1 | -3% | -16% | 15µM* | -3% | i | -2%
COc1ccc(CCNC(=O)CSCc2ccc(C)cc2)cc1OC | 3% | -1% | 21µM* | 7% | i | 7%
Cc1cc(C)cc(NC(=O)C2CCC(CNS(=O)(=O)c3ccc4c(c3)C(C)(C)C(=O)N4C)CC2)c1 (stereo not drawn) | · | · | i | -22% | 18µM* | ?
Cc1nc2c(OCc3ccc(F)c(F)c3)cccn2c1N(C)C(=O)CCC1CCCC1 | 18µM* | ? | i | -34% | i | ?
CCN(CC)C(=O)[C@H]1CC(CC(=O)NCC23CC4CC(CC(C4)C2)C3)C(=O)N2CCc3c([nH]c4ccc(OC)cc34)[C@]12C (stereo partly drawn) | -29% | -30% | i | 2% | i | ?
CCC(C(=O)NC1CCCC1)N(Cc1cccs1)C(=O)Cn1nnc(-c2ccc(OC)c(OC)c2)n1 (stereo not drawn) | -24% | -23% | i | -18% | i | -8%
c1ccc(-c2nnsc2-c2ccccc2)cc1 | 1% | 7% | i | -5% | i | 3%
COc1ccc2c(c1)c(C(=O)N/N=C/c1ccc(Br)cc1)c(C)n2C | 18µM* | ? | ? | -13% | ? | -29%
